# Measured values: publication PMC7862700, “An all-to-all approach to the identification of sequence-specific readers for epigenetic DNA modifications on cytosine”
# Key:
# Experiment in all cases: DAPPL (digital affinity profiling via proximity ligation, sequencing); 10 mM Tris-HCl pH 7.5, 50 mM NaCl, 1 mM DTT, 4% glycerol, room temperature, 30 min; GST-TFs on glutathione beads, 16-mer random dsDNA library, 0.1% formaldehyde crosslink after washing; high values mean tight binding
# FLI1 = biological target: T1, FLI1 (Homo sapiens, UniProt Q01543 1-452); conditions: protein: recombinant; tags: N-terminal GST; dsDNA, one strand shown
# T1 sequence: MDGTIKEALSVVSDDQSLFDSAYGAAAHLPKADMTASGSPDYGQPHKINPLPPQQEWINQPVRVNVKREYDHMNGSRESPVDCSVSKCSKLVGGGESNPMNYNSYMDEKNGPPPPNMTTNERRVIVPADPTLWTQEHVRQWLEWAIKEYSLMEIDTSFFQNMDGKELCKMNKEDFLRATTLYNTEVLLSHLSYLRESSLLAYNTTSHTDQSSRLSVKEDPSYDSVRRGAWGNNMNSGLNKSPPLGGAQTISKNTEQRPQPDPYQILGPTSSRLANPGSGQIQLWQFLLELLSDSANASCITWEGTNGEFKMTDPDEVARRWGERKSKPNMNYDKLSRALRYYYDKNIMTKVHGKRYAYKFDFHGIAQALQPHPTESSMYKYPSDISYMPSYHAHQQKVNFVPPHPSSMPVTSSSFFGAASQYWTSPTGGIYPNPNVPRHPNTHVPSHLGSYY
# How it was run: (§1)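 A tag-only sample was pooled with DNA-barcoded human transcription factors that had been expressed in yeast as GST fusions and captured on glutathione beads. The pools were incubated for 30 min at room temperature with 200 nmole of a random double-stranded 16-mer DNA library in Tris/NaCl/DTT/glycerol buffer, then washed, crosslinked with 0.1% formaldehyde, proximity-ligated (BsaI/T4 ligase, 1 h, 37 °C), PCR-amplified and sequenced on an Illumina NextSeq500. Binding signal is each hexamer's read frequency for a factor divided by its frequency for the tag-only sample.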
# ELK1 = biological target: T2, ELK1 (Homo sapiens, UniProt P19419 1-428); conditions: protein: recombinant; tags: N-terminal GST; dsDNA, one strand shown
# T2 sequence: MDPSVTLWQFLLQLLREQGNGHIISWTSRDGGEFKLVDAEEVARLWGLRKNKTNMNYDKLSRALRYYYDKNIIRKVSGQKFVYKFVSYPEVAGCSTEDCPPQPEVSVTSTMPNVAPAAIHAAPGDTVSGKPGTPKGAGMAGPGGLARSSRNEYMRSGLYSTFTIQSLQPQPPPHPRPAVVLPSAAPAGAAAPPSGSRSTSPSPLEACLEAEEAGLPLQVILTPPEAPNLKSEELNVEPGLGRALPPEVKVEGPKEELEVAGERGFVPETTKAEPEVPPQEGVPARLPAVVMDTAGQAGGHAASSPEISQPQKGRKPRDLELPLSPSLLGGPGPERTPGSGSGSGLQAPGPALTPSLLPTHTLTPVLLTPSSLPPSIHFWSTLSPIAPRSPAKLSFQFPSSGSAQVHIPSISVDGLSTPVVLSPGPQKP
# How it was run: as §1
# GABPA = biological target: T3, GABPA (Homo sapiens, UniProt Q06546 1-454); conditions: protein: recombinant; tags: N-terminal GST; dsDNA, one strand shown
# T3 sequence: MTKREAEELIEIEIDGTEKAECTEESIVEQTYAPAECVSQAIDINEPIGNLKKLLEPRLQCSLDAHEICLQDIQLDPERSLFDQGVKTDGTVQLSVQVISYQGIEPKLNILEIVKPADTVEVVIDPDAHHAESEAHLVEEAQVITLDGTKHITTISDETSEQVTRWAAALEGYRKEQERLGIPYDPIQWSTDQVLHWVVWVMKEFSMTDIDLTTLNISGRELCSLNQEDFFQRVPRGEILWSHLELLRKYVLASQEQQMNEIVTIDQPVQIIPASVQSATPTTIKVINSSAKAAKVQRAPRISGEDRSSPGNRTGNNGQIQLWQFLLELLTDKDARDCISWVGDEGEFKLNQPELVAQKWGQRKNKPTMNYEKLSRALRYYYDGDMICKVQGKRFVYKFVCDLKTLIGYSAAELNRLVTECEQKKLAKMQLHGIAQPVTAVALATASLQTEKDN
# How it was run: as §1
# ERG = biological target: T4, ERG (Homo sapiens, UniProt P11308 1-479); conditions: protein: recombinant; tags: N-terminal GST; dsDNA, one strand shown
# T4 sequence: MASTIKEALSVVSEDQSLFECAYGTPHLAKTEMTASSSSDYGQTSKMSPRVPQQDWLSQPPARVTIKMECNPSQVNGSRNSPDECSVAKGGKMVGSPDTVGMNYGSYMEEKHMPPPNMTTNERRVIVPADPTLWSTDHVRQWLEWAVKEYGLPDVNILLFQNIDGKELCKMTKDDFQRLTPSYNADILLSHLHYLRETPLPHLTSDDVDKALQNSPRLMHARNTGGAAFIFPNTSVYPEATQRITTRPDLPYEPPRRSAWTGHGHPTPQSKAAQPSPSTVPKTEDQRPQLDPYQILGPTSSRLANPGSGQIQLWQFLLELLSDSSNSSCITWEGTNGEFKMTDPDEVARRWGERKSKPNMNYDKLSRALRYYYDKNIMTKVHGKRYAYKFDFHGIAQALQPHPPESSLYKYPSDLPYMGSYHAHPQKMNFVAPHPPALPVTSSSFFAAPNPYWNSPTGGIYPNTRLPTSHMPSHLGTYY
# How it was run: as §1
# ELF1 = ELF1 (Homo sapiens, UniProt P32519 1-619); conditions: protein: recombinant; tags: N-terminal GST; dsDNA, one strand shown
# How it was run: as §1
# EHF = biological target: T5, EHF (Homo sapiens, UniProt Q9NZC4 1-300); conditions: protein: recombinant; tags: N-terminal GST; dsDNA, one strand shown
# T5 sequence: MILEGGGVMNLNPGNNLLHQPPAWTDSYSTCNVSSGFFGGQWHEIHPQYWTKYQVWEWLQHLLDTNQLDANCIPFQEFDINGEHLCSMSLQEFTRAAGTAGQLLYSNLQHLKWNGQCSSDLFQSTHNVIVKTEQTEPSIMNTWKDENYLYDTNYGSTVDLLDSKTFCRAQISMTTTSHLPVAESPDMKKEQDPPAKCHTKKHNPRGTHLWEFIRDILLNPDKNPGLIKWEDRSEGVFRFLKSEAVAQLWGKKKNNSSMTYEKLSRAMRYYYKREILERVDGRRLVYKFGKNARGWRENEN
# How it was run: as §1
# SPI1 = SPI1 (Homo sapiens, UniProt P17947 1-270); conditions: protein: recombinant; tags: N-terminal GST; dsDNA, one strand shown
# How it was run: as §1
# SPIB = SPIB (Homo sapiens, UniProt Q01892 1-262); conditions: protein: recombinant; tags: N-terminal GST; dsDNA, one strand shown
# How it was run: as §1
# ELK3 = biological target: T6, ELK3 (Homo sapiens, UniProt P41970 1-407); conditions: protein: recombinant; tags: N-terminal GST; dsDNA, one strand shown
# T6 sequence: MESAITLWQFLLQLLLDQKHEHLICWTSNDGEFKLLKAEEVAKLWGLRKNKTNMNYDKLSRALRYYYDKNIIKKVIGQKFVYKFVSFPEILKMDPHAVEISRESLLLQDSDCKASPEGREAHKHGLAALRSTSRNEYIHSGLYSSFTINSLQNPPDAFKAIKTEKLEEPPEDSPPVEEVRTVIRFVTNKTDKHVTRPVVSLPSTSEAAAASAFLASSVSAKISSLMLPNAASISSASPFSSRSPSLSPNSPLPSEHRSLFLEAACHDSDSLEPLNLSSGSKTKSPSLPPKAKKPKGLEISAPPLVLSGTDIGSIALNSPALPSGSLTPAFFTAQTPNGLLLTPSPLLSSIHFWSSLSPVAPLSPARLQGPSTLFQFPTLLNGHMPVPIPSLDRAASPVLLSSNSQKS
# How it was run: as §1
# FEV = biological target: T7, FEV (Homo sapiens, UniProt Q99581 1-238); conditions: protein: recombinant; tags: N-terminal GST; dsDNA, one strand shown
# T7 sequence: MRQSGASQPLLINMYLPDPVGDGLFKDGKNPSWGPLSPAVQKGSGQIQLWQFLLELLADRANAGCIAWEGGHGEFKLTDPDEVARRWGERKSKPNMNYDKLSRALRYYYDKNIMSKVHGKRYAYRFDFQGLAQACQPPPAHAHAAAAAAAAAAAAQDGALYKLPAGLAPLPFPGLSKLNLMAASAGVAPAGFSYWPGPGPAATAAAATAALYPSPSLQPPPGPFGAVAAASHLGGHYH
# How it was run: as §1
# ETV5 = ETV5 (Homo sapiens, UniProt P41161 1-510); conditions: protein: recombinant; tags: N-terminal GST; dsDNA, one strand shown
# How it was run: as §1
# HSF1 = HSF1 (Homo sapiens, UniProt Q00613 1-529); conditions: protein: recombinant; tags: N-terminal GST; chain copies: 3; dsDNA, one strand shown
# How it was run: as §1
# SPIC = biological target: T8, SPIC (Homo sapiens, UniProt Q8N5J4 1-248); conditions: protein: recombinant; tags: N-terminal GST; dsDNA, one strand shown
# T8 sequence: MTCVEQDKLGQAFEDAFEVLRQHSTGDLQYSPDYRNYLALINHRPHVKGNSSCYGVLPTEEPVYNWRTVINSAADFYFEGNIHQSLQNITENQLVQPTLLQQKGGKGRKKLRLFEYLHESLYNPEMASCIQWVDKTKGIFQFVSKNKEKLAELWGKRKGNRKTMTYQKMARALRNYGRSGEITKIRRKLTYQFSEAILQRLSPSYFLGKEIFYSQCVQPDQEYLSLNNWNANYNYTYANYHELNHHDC
# How it was run: as §1
# ELF4 = ELF4 (Homo sapiens, UniProt Q99607 1-663); conditions: protein: recombinant; tags: N-terminal GST; dsDNA, one strand shown
# How it was run: as §1
# ELK4 = biological target: T9, ELK4 (Homo sapiens, UniProt P28324-2 1-405); conditions: protein: recombinant; tags: N-terminal GST; dsDNA, one strand shown
# T9 sequence: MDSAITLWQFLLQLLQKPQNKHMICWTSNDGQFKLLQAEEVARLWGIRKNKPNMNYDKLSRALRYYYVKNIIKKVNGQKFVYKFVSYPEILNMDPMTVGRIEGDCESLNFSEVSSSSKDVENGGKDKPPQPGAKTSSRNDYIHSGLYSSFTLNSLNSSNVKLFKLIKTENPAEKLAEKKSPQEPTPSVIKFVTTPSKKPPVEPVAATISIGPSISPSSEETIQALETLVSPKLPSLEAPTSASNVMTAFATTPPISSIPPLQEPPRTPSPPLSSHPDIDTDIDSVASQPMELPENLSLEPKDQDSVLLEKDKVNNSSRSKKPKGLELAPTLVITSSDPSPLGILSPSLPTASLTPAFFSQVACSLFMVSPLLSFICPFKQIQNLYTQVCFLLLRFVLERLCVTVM
# How it was run: as §1
# ETV2 = biological target: T10, ETV2 (Homo sapiens, UniProt O00321 1-342); conditions: protein: recombinant; tags: N-terminal GST; dsDNA, one strand shown
# T10 sequence: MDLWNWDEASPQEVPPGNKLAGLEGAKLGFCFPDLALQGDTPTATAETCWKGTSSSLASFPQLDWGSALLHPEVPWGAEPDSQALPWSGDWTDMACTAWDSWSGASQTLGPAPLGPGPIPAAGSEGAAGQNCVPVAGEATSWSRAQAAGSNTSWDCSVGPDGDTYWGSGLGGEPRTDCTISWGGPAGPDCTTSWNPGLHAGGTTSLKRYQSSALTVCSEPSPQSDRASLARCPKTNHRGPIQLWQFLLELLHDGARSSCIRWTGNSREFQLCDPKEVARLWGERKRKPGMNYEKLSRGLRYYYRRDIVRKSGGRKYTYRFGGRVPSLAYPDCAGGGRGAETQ
# How it was run: as §1
# ELF3 = biological target: T11, ELF3 (Homo sapiens, UniProt P78545 1-371); conditions: protein: recombinant; tags: N-terminal GST; dsDNA, one strand shown
# T11 sequence: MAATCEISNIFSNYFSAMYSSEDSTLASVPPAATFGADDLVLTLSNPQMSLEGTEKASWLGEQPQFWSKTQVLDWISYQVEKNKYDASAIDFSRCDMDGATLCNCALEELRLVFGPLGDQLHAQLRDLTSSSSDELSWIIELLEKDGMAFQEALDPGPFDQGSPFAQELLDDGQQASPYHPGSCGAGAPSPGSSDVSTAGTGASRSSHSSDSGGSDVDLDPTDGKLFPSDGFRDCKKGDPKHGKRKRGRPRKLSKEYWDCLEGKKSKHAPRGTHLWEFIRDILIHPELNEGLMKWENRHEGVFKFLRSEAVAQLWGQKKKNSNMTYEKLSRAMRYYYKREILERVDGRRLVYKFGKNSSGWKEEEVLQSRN
# How it was run: as §1
# CRX = CRX (Homo sapiens, UniProt O43186 1-299); conditions: protein: recombinant; tags: N-terminal GST; dsDNA, one strand shown
# How it was run: as §1
# ETV1 = ETV1 (Homo sapiens, UniProt P50549 1-477); conditions: protein: recombinant; tags: N-terminal GST; dsDNA, one strand shown
# How it was run: as §1
# Sequence of ELF1 (P32519 whole entry): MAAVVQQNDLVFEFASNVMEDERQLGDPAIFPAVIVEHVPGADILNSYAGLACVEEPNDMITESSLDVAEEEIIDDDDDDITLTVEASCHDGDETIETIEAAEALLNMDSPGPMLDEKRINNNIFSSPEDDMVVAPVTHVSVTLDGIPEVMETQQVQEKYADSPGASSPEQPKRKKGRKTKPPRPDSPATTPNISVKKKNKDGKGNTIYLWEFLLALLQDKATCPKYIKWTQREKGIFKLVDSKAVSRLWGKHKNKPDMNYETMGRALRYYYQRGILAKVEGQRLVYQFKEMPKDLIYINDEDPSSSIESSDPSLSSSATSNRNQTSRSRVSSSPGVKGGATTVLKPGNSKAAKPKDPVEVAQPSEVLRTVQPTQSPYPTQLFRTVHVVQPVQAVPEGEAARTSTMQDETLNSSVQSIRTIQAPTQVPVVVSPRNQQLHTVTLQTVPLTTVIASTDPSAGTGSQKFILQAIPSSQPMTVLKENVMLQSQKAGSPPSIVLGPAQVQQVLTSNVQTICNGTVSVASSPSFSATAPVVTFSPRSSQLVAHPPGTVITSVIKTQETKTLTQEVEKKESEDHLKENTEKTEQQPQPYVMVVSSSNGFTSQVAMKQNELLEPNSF
# Sequence of CRX (O43186 whole entry): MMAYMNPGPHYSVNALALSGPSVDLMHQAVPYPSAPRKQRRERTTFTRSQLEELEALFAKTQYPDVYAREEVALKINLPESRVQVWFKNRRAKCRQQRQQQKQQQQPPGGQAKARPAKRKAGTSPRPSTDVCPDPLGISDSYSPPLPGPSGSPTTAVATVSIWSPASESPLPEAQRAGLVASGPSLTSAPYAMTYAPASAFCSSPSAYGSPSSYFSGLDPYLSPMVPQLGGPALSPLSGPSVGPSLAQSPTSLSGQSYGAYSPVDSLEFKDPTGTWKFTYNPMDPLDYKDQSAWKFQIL
# Sequence of HSF1 (Q00613 whole entry): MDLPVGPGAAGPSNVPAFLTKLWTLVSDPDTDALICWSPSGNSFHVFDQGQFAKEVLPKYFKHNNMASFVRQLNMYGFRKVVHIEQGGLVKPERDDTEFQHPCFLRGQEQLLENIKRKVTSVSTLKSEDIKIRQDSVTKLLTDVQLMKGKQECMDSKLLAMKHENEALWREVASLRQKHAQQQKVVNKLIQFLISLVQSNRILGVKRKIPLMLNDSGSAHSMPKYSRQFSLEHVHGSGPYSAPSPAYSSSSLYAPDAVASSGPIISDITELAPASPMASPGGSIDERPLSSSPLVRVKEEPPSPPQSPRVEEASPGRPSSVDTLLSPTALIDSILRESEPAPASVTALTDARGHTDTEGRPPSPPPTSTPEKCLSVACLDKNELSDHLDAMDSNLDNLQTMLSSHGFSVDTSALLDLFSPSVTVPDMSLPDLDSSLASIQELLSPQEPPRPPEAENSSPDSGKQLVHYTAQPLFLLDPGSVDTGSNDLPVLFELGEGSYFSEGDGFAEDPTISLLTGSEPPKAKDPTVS
# Sequence of ELF4 (Q99607 whole entry): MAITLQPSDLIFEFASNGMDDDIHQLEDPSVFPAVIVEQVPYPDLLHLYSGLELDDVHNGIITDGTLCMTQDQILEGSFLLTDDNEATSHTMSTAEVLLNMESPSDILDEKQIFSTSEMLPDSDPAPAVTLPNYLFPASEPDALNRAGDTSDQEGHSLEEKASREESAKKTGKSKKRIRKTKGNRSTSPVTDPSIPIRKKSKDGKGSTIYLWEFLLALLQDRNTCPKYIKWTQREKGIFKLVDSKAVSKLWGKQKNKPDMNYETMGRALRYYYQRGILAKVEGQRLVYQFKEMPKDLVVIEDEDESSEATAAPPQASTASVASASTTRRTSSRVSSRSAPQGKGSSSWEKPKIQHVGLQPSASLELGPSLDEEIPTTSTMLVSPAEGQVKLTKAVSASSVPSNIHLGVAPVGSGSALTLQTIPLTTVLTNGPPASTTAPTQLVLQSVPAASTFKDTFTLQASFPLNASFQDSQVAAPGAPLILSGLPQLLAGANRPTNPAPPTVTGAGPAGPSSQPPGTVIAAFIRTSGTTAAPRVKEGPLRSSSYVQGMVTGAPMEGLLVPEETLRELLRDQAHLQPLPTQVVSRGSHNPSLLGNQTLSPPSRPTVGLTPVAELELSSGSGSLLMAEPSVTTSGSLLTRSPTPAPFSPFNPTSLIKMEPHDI
# Sequence of ETV5 (P41161 whole entry): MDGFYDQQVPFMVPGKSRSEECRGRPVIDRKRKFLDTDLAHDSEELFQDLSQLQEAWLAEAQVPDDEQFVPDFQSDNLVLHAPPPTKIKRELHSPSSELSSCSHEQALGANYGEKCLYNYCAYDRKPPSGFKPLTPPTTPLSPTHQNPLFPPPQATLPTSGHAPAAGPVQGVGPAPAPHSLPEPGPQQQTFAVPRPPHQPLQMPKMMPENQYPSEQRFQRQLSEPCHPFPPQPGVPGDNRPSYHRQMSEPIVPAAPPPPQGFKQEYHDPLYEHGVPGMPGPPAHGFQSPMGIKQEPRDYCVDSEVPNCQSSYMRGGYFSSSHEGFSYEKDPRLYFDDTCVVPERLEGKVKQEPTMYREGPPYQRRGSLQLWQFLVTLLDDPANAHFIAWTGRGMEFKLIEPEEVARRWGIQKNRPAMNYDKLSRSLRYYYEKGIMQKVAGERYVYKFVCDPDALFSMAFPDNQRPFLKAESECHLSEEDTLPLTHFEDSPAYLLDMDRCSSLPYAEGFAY
# Sequence of SPIB (Q01892 whole entry): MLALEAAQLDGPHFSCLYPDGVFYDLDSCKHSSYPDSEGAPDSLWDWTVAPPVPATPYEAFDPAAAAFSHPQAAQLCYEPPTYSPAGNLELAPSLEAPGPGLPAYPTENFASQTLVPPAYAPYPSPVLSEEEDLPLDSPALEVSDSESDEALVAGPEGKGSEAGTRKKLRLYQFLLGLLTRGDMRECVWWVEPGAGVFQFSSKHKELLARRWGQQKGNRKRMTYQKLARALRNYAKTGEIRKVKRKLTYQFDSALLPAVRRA
# Sequence of ETV1 (P50549 whole entry): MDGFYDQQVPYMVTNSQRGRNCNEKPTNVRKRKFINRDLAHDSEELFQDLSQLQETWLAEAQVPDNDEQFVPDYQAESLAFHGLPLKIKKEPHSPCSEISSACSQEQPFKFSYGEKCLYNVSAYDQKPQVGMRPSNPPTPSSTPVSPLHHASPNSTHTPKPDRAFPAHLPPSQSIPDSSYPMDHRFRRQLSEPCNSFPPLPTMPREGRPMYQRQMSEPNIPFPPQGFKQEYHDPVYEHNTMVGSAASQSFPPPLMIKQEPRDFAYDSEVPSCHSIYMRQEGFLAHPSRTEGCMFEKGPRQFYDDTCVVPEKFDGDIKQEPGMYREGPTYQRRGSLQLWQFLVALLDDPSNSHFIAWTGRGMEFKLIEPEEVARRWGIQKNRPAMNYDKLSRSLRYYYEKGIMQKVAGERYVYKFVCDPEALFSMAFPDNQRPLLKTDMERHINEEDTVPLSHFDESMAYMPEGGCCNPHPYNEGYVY
sequence,measurement,setting,value
GAATTT,binding signal,FLI1,"1.21 fold enrichment (6-mer frequency, TF over GST control)"
same,binding signal,ELK1,"1.11 fold enrichment (6-mer frequency, TF over GST control)"
same,binding signal,GABPA,"1.21 fold enrichment (6-mer frequency, TF over GST control)"
same,binding signal,ERG,"1.24 fold enrichment (6-mer frequency, TF over GST control)"
same,binding signal,ELF1,"1.17 fold enrichment (6-mer frequency, TF over GST control)"
same,binding signal,EHF,"1.13 fold enrichment (6-mer frequency, TF over GST control)"
same,binding signal,SPI1,"1.24 fold enrichment (6-mer frequency, TF over GST control)"
same,binding signal,SPIB,"1.28 fold enrichment (6-mer frequency, TF over GST control)"
same,binding signal,ELK3,"1.19 fold enrichment (6-mer frequency, TF over GST control)"
same,binding signal,FEV,"1.19 fold enrichment (6-mer frequency, TF over GST control)"
same,binding signal,ETV5,"1.26 fold enrichment (6-mer frequency, TF over GST control)"
same,binding signal,HSF1,"1.7 fold enrichment (6-mer frequency, TF over GST control)"
same,binding signal,SPIC,"1.39 fold enrichment (6-mer frequency, TF over GST control)"
same,binding signal,ELF4,"1.25 fold enrichment (6-mer frequency, TF over GST control)"
same,binding signal,ELK4,"1.31 fold enrichment (6-mer frequency, TF over GST control)"
same,binding signal,ETV2,"1.14 fold enrichment (6-mer frequency, TF over GST control)"
same,binding signal,ELF3,"1.13 fold enrichment (6-mer frequency, TF over GST control)"
same,binding signal,CRX,"1.39 fold enrichment (6-mer frequency, TF over GST control)"
same,binding signal,ETV1,"1.24 fold enrichment (6-mer frequency, TF over GST control)"
